Measured values as given in PubChem BioAssay (Tox21).
Where “and” joins values, the source holds several entries; their conditions need not be identical. Equal values may be shown once. Inconclusive results are not listed. The source holds several records for some structures; these can differ, active in one and inactive in another. Calls of active or inactive are those of the source. Unless noted, calls follow the shape of the dose curve; as a rule, active = well fitted curve in the direction sought with a large enough effect in the repeat runs; inconclusive = weak or mixed curves; inactive = no such curve, though single readings can be large; an effect the other way counts as inactive or inconclusive.

Columns and labels:
[1] = qHTS assay for small molecule agonists of the p53 signaling pathway (AID 651631; calls by dose curve; also: nearly all actives have a fitted effect of over 15% in size; also: potency is read from the fitted curve at half-maximal effect)
Summary of the method: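 Fluorescence intensity from cleaved LiveBLAzer B/G substrate (2 h, room temperature) served as the signal. Beforehand, HCT-116 reporter cells bearing p53 response elements were treated 16 h at 37 °C with DMSO-dissolved compounds.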

[2] = qHTS assay for small molecules that induce genotoxicity in human embryonic kidney cells expressing luciferase-tagged ATAD5 (AID 651632); also: nearly all actives have a fitted effect of over 15% in size; also: potency is read from the fitted curve at half-maximal effect
Summary of the method: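 HEK293T cells carrying a luciferase reporter tagged to ATAD5 were exposed to compound or DMSO vehicle for 16 hr at 37C, 5% CO2. Amplite was added, and after 30 min at room temperature luciferase activity was read as a marker of ATAD5 induction.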

[3] = qHTS assay for small molecules that induce genotoxicity in human embryonic kidney cells expressing luciferase-tagged ATAD5 - cell viability (AID 651634; calls by dose curve; also: nearly all actives have a fitted effect of over 25% in size; also: potency is read from the fitted curve at half-maximal effect)
Summary of the method: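 HEK293T cells expressing luciferase-tagged ATAD5 were exposed to compound or DMSO for 15.5 hr at 37C, 5% CO2. Viability was then read as live-cell protease activity by CellTiter-Fluor fluorescence after 30 min at 37C.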

[4] = qHTS assay for small molecule disruptors of the mitochondrial membrane potential (AID 720635); also: potency is read from the fitted curve at half-maximal effect
Summary of the method: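 HepG2 cells exposed to compound 1 hr at 37C, then Mito-MPS dye 30 min. Ratio read of aggregate (540/590 nm) versus monomer (490/535 nm) fluorescence.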

[5] = qHTS assay to test for compound auto fluorescence at 590 nm (red) in HepG2 cells (AID 720674)
Summary of the method: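 Fluorescence at 590 nm emission following 540 nm excitation was recorded from HepG2 wells one hour after compound transfer, with DMSO-only wells as vehicle and Rose Bengal sodium equivalency as the scale.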

[6] = qHTS assay to test for compound auto fluorescence at 535 nm (green) in HepG2 cells (AID 720675)
[7] = qHTS assay to test for compound auto fluorescence at 460 nm (blue) in HEK293 cells (AID 720678)
Summary of the method: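 After cell attachment (4-5 hr, 37C), compounds were pinned onto HEK293 monolayers in 10% dialyzed FBS medium. The blue channel (405/460 nm) was read following overnight culture. Equivalency was calculated against triamterene.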

[8] = qHTS assay to test for compound auto fluorescence at 590 nm (red) in HEK293 cells (AID 720679)
Summary of the method: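 Plates of HEK293 cells (10% dialyzed FBS) are treated with 23 nL compound or DMSO vehicle after a 4-5 hr attachment period, incubated overnight at 37C, and read for red fluorescence at 540/590nm.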

[9] = qHTS assay to test for compound auto fluorescence at 535 nm (green) in HEK293 cells (AID 720680)
[10] = qHTS assay to test for compound auto fluorescence at 460 nm (blue) in HEK293 cell free culture (AID 720681)
Summary of the method: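 Compounds were added to cell-free DMEM with 10% FBS and fluorescence read directly. The blue channel used 405 nm excitation and 460 nm emission, with triamterene as the reference fluorophore.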

[11] = qHTS assay to test for compound auto fluorescence at 535 nm (green) in HEK293 cell free culture (AID 720682)
Summary of the method: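 Intrinsic compound fluorescence is measured in culture medium containing 10% FBS, with excitation at 485 nm and detection at 535 nm, referenced to fluorescein.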

[12] = qHTS assay to test for compound auto fluorescence at 590 nm (red) in HEK293 cell free culture (AID 720683)
Summary of the method: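 Cell-free wells of DMEM with 10% FBS received compound, and intrinsic fluorescence was read at excitation/emission 540/590 nm. Values expressed as equivalence to Rose Bengal sodium.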

[13] = qHTS assay to test for compound auto fluorescence at 590 nm (red) in HepG2 cell free culture (AID 720684)
Summary of the method: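 Compounds are added to culture medium (MEM, 10% FBS) lacking cells, then fluorescence is read at excitation 540 nm, emission 590 nm, with Rose Bengal sodium as the equivalency standard.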

[14] = qHTS assay to test for compound auto fluorescence at 460 nm (blue) in HepG2 cell free culture (AID 720685)
Summary of the method: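 Compound (23 nL) or DMSO pinned into cell-free MEM with 10% FBS; blue fluorescence read at 405/460 nm excitation/emission, expressed as auto-fluorescence equivalency to triamterene.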

[15] = qHTS assay to test for compound auto fluorescence at 535 nm (green) in HepG2 cell free culture (AID 720686)
[16] = qHTS assay to test for compound auto fluorescence at 460 nm (blue) in HepG2 cells (AID 720687)
Summary of the method: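 HepG2 cells in MEM with 10% FBS, attached overnight at 37 C, were exposed to compound or DMSO for 1 hr at 37 C, 5% CO2. Blue fluorescence was read at 405/460 nm, with triamterene as reference fluorophore.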

[17] = molecular target: Glucocorticoid receptor (Homo sapiens) (UniProt P04150); assay: qHTS assay to identify small molecule agonists of the glucocorticoid receptor (GR) signaling pathway (AID 720691; active = well fitted activation curve with a large enough effect in the signal ratio in the repeat runs, not every such curve was filed as active; the % refers to the signal ratio); settings: GR-bla HeLa, beta-lactamase reporter ratio, 18 h; activation: at 62.4 µM (top of the series)
Summary of the method: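 GR-bla HeLa cells (beta-lactamase reporter under glucocorticoid response element) were plated 4 h at 37 C/5% CO2, given compounds in DMSO, and incubated 18 h at 37 C. LiveBLAzer B/G FRET substrate was added for 2 h at room temperature, then fluorescence intensity read.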

[18] = molecular target: Glucocorticoid receptor (Homo sapiens) (UniProt P04150); assay: qHTS assay to identify small molecule antagonists of the glucocorticoid receptor (GR) signaling pathway (AID 720692; active = well fitted inhibition curve with a large enough effect in the signal ratio in the repeat runs, not every such curve was filed as active; the % refers to the signal ratio)
Summary of the method: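 GR-bla HeLa cells (beta-lactamase reporter under glucocorticoid response element) were pre-plated 4 h at 37 C, treated with compounds plus 5 nM dexamethasone (final) for 18 h, then read by LiveBLAzer B/G FRET fluorescence after 2 h.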

[19] = qHTS assay for small molecule agonists of the p53 signaling pathway - cell viability (AID 651633; calls by dose curve; also: nearly all actives have a fitted effect of over 30% in size; also: potency is read from the fitted curve at half-maximal effect)
Summary of the method: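 p53RE-bla cells were treated with compound for 16 hours at 37 C. Cytotoxicity was then measured as CellTiter-Glo luminescence after 30 min at room temperature.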

[20] = qHTS assay for small molecule disruptors of the mitochondrial membrane potential - cell viability (AID 720634; calls by dose curve; also: nearly all actives have a fitted effect of over 20% in size; also: potency is read from the fitted curve at half-maximal effect)
Summary of the method: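 HepG2 cells seeded overnight at 37 C, then exposed to compound or DMSO for 1 hr at 37 C, 5% CO2. m-MPI dye added, then CellTiter-Glo for 30 min at room temperature; viability read as ATP luminescence.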
% is scaled to controls: 0 for no effect and ±100 for the full control effect.

Glucocorticoid receptor (Homo sapiens), sequence (P04150 whole entry, looked up): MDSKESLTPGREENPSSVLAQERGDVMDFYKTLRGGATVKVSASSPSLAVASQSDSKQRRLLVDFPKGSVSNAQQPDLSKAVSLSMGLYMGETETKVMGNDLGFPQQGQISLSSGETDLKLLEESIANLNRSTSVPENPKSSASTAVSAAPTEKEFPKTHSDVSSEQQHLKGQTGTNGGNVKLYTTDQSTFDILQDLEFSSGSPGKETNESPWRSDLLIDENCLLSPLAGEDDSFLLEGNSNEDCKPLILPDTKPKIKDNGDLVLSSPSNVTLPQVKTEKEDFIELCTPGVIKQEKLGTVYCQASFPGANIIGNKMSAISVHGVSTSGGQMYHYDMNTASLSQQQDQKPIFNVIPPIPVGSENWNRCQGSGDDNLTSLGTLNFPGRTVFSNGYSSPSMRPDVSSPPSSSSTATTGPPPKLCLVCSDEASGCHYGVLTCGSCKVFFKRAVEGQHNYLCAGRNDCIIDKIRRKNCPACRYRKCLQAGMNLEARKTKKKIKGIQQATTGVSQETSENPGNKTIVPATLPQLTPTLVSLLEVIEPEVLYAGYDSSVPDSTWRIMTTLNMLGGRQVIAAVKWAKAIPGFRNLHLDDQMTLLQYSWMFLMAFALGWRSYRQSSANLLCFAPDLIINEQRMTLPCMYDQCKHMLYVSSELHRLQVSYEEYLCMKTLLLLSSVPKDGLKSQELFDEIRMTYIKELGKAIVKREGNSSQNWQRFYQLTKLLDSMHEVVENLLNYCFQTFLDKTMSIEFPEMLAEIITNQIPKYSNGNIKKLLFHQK

CCCCCOC(=O)CCCC
inactive: Potency [1] | Potency [2] | Potency [3] | Potency [4] | Potency [5] | Potency [6] | Potency [7] | Potency [8] | outcome [9] | Potency [10] | outcome [11] | Potency [12] | Potency [13] | Potency [14] | Potency [15] | Potency [16] | Potency [17] | Potency [18]

C=CC(=O)OCC(CO)(COCC(COC(=O)C=C)(COC(=O)C=C)COC(=O)C=C)COC(=O)C=C
inactive: Potency [5] | Potency [7] | Potency [8] | outcome [9] | Potency [10] | outcome [11] | Potency [12] | Potency [13] | Potency [14] | Potency [15] | Potency [16]
active: Potency [1] 67.8 µM | Potency [2] 2.4 µM | Potency [19] 2.7 µM | Potency [3] 7.6 µM

O=C(OC[C@H]1O[C@@H](OC(=O)c2cc(O)c(O)c(OC(=O)c3cc(O)c(O)c(O)c3)c2)[C@H](OC(=O)c2cc(O)c(O)c(OC(=O)c3cc(O)c(O)c(O)c3)c2)[C@@H](OC(=O)c2cc(O)c(O)c(OC(=O)c3cc(O)c(O)c(O)c3)c2)[C@@H]1OC(=O)c1cc(O)c(O)c(OC(=O)c2cc(O)c(O)c(O)c2)c1)c1cc(O)c(O)c(OC(=O)c2cc(O)c(O)c(O)c2)c1
active: Potency [1] 2.66 µM and 10.4 µM | Potency [4] 2.37 µM
5.96 µM (active) and inactive: Potency [19]
10.6 µM (active) and inactive: Potency [20]
inactive: Potency [2] | Potency [5] | Potency [7] | Potency [8] | outcome [9] | Potency [10] | outcome [11] | Potency [12] | Potency [13] | Potency [14] | Potency [15] | Potency [16] | Potency [18]

N/C(=N\N=C\c1ccc(Cl)cc1)N/N=C/c1ccc(Cl)cc1
active: Potency [1] 26.6 µM | Potency [19] 26.6 µM
inactive: Potency [2] | Potency [3] | Potency [5] | Potency [6] | Potency [7] | Potency [8] | outcome [9] | Potency [10] | outcome [11] | Potency [12] | Potency [13] | Potency [14] | Potency [15] | Potency [17] | Potency [18]

CC(=O)N1CCN(c2ccc(OC[C@H]3CO[C@](Cn4ccnc4)(c4ccc(Cl)cc4Cl)O3)cc2)CC1
inactive: Potency [1] | Potency [2] | Potency [20] | Potency [5] | Potency [6] | Potency [7] | Potency [8] | outcome [9] | Potency [10] | outcome [11] | Potency [12] | Potency [13] | Potency [14] | Potency [16] | Potency [17] | Potency [18]
active: Potency [4] 4.86 µM
inactive and 61.1 µM (active): Potency [19]

COc1c(C)c2c(c(O)c1C/C=C(\C)CCC(=O)O)C(=O)OC2
inactive: Potency [2] | Potency [20] | fluorescence, relative to Rose Bengal [5] 0.0782% [at 18.6 µM] | fluorescence, % of fluorescein control [6] 0.0327% [at 18.6 µM] | fluorescence, % of triamterene [7] -0.0265% [at 18.6 µM] | fluorescence, % of fluorescent control [8] 0.167% [at 18.6 µM] | fluorescence, % of fluorescein [9] -0.0651% [at 18.6 µM] | fluorescence, % of fluorescent control [10] -0.004% [at 18.6 µM] | activity change [11] -0.148% [at 18.6 µM] | fluorescence, % of fluorescent control [12] 0.195% [at 18.6 µM] | fluorescence, % of Rose Bengal [13] 0.0127% [at 18.6 µM] | fluorescence, % of fluorescent control [14] 0.227% [at 18.6 µM] | fluorescence, % of fluorescein control [15] -0.0501% [at 18.6 µM] | fluorescence, % of fluorescent control [16] -0.0404% [at 18.6 µM]
active: Potency [1] 0.0717 µM | Potency [3] 0.202 µM
